Test results: PubChem BioAssay (NCI)
This is part of a sample that, as a whole, favours compounds with a hit. Of some 83,000 tested, about 20% had one in any assay.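 Interpretation: 100, growth as untreated; towards 0, rising growth inhibition; 0, no net growth; 0 to -100, cell death. Compounds scoring below 10 were considered active.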 A number with no mark means an inactive call. Calls of active or inactive are those of the source.

Experiments:
Experiment in all cases: NCI-60 one-dose screen, 48 h (100 = growth as untreated, 0 = no growth, -100 = all killed)
Settings in all cases: 10 µM unless noted
HCT-15 colon = tested on: HCT-15 colon
HT29 colon = tested on: HT29 colon
SNB-75 CNS = tested on: SNB-75 CNS
SNB-19 CNS = tested on: SNB-19 CNS
U251 CNS = tested on: U251 CNS
SK-MEL-5 melanoma = tested on: SK-MEL-5 melanoma
UACC-62 melanoma = tested on: UACC-62 melanoma
LOX IMVI melanoma = tested on: LOX IMVI melanoma
SK-MEL-28 melanoma = tested on: SK-MEL-28 melanoma
SK-MEL-2 melanoma = tested on: SK-MEL-2 melanoma
EKVX NSCLC = tested on: EKVX NSCLC
SN12C renal = tested on: SN12C renal
UO-31 renal = tested on: UO-31 renal
TK-10 renal = tested on: TK-10 renal
ACHN renal = tested on: ACHN renal
CAKI-1 renal = tested on: CAKI-1 renal
A498 renal = tested on: A498 renal
CCRF-CEM leukemia = tested on: CCRF-CEM leukemia
MOLT-4 leukemia = tested on: MOLT-4 leukemia

Structure (SMILES) | growth (HCT-15 colon) | growth (HT29 colon) | growth (SNB-75 CNS) | growth (SNB-19 CNS) | growth (U251 CNS) | growth (SK-MEL-5 melanoma) | growth (UACC-62 melanoma) | growth (LOX IMVI melanoma) | growth (SK-MEL-28 melanoma) | growth (SK-MEL-2 melanoma) | growth (EKVX NSCLC) | growth (SN12C renal) | growth (UO-31 renal) | growth (TK-10 renal) | growth (ACHN renal) | growth (CAKI-1 renal) | growth (A498 renal) | growth (CCRF-CEM leukemia) | growth (MOLT-4 leukemia)
c1csc(C2=NN3C(C2)c2ccccc2OC3c2ccncc2)c1 (stereo not given) | 95.5% | 107% | 82.2% | 90.5% | 91.5% | 92.7% | 94.1% | 89.3% | 107% | 96.3% | 78.2% | 89.9% | 64.5% | 111% | 97.7% | 78.2% | 110% | 95.8% | 94.4%
CCn1c(O)c(/C=N/NC(=O)C(C)c2ccc(CC(C)C)cc2)sc1=S (stereo not given) | 17.6% | 10.1% | -2% (active) | 37.5% | 15.6% | 17% | 46% | 27.1% | 69.6% | 40.3% | 41.1% | 38% | 23.6% | 56.5% | 34.6% | 35.1% | 17.2% | 12.9% | 18.4%
COc1ccc(-n2nc(C)c3c(Nc4ccc(NC(=O)Nc5ccc(Cl)c(C(F)(F)F)c5)cc4)ncnc32)cc1 | -9.82% (active) | 1.57% (active) | -4.71% (active) | 13.5% | -29.2% (active) | -44.7% (active) | 4.84% (active) | -81.4% (active) | 4.78% (active) | -30.2% (active) | 6.63% (active) | 3.5% (active) | 4.67% (active) | 5.29% (active) | 1.09% (active) | -3.15% (active) | -3.28% (active) | 17.2% | 8.28% (active)
CC(O)CN1CC(O)=C(c2nc3ccccc3s2)C1=N (stereo not given) | 158% | 104% | 99.3% | 96.5% | 157% | 105% | 102% | 211% | 131% | 95.1% | 108% | 103% | 90.3% | 131% | 228% | 101% | 116% | 97.4% | 103%
CCn1c(Cc2ccccc2Nc2c(Cl)cccc2Cl)nnc1SCC(=O)NN1C(=O)/C(=C/c2cc(OC)c(O)c(OC)c2)SC1=S | 50.4% | 25.5% | 2.65% (active) | 41.9% | 31.5% | 26.1% | 33.2% | 26.8% | 45.7% | 30.7% | 60.2% | 54.8% | 59.6% | 70% | 58.9% | 37% | 20.6% | 19.1% | 23.1%
NS(=O)(=O)c1ccc(CN=C2NC(=O)S/C2=C\c2ccc(Br)cc2)cc1 | 103% | 105% | 89.1% | 97.7% | 97.9% | 99.2% | 93.3% | 100% | 100% | 102% | 103% | 97.1% | 88.8% | 108% | 102% | 100% | 102% | 95% | 99.3%
Cc1ccc(C2=NN3C(C2)c2cc(Br)ccc2OC32CCN(Cc3ccccc3)CC2)o1 (stereo not given) | 85.1% | 107% | 79% | 94.9% | 96.3% | 92.1% | 82.3% | 94.4% | 102% | 100% | 86.3% | 91.5% | 58.6% | 116% | 98.7% | 71.6% | 105% | 80.3% | 79.6%
COc1ccc(-n2nc(C)c3c(Nc4ccc(NC(=O)Nc5c(Cl)cccc5Cl)cc4)ncnc32)cc1 | 72.2% | 31.4% | 55.9% | 79.4% | 63.3% | 5.92% (active) | 46.7% | 39.1% | 81.9% | 79.1% | 67% | 77% | 8.74% (active) | 59.8% | 43.3% | 57.9% | 63.4% | 84.5% | 81.7%
Cc1ccc2c(C(C[N+](=O)[O-])c3ccccc3)c(-c3ccccc3)[nH]c2c1 (stereo not given) | 18.8% [9.5 µM] | 0.357% [9.5 µM] (active) | -6.93% [9.5 µM] (active) | 37.4% [9.5 µM] | 25% [9.5 µM] | 32.8% [9.5 µM] | 38% [9.5 µM] | 28.5% [9.5 µM] | 49.3% [9.5 µM] | 1.05% [9.5 µM] (active) | 42.3% [9.5 µM] | 42.2% [9.5 µM] | 35% [9.5 µM] | 43.7% [9.5 µM] | 36.7% [9.5 µM] | 21.5% [9.5 µM] | -1.59% [9.5 µM] (active) | 19.5% [9.5 µM] | 21.2% [9.5 µM]
O=[N+]([O-])c1cnc(N2CCN(CC3CC3)CC2)nc1N1CCN(CC2CC2)CC1 | 96% | 87% | 81% | 100% | 98.4% | 99.5% | 110% | 99.6% | 91.3% | 98.5% | 86.5% | 98.2% | 80.2% | 102% | 104% | 92.5% | 86.6% | 106% | 103%
C#Cc1cccc(NC(=O)c2ccccc2NC(=O)CCl)c1 | 68.7% [8.25 µM] | 86.1% [8.25 µM] | 70.5% [8.25 µM] | 74.2% [8.25 µM] | 74.6% [8.25 µM] | 87.7% [8.25 µM] | 85.1% [8.25 µM] | 91.4% [8.25 µM] | 102% [8.25 µM] | 90.2% [8.25 µM] | 94.1% [8.25 µM] | 64.6% [8.25 µM] | 86.9% [8.25 µM] | 91% [8.25 µM] | 92% [8.25 µM] | 87.9% [8.25 µM] | 107% [8.25 µM] | 50.4% [8.25 µM] | 70.3% [8.25 µM]
C#Cc1cccc(NC(=O)c2ccccc2NC(=O)C=C)c1 | 104% [8.25 µM] | 109% [8.25 µM] | 75% [8.25 µM] | 94.1% [8.25 µM] | 100% [8.25 µM] | 99.5% [8.25 µM] | 104% [8.25 µM] | 97.4% [8.25 µM] | 109% [8.25 µM] | 104% [8.25 µM] | 109% [8.25 µM] | 94% [8.25 µM] | 85.6% [8.25 µM] | 81.1% [8.25 µM] | 105% [8.25 µM] | 97.3% [8.25 µM] | 96.8% [8.25 µM] | 106% [8.25 µM] | 102% [8.25 µM]
COc1ccc(S(=O)(=O)N2CCCCCC2)cc1NC(=O)c1[nH]c(C)c2c1CCCCC2=O | 12.8% | 16.8% | 4.93% (active) | 38.2% | 29.9% | -43.8% (active) | 15.8% | -33.6% (active) | 49.8% | 43.4% | 38.4% | 36.9% | 12.1% | 15.3% | 25.2% | 12.7% | -25.6% (active) | 33.7% | 30.6%
Cn1ccnc1C(=O)/C=C/c1ccccc1 | 20.4% | 1.12% (active) | 12.9% | 42.2% | 25% | 15% | 43.1% | 18.3% | 30.1% | 46.9% | -9.85% (active) | 41.6% | -33.7% (active) | 15.3% | 33% | 11.7% | -15.9% (active) | 9.1% (active) | 70%
Fc1ccc2[nH]cc(SSc3c[nH]c4ccc(F)cc34)c2c1 | 25.8% | 39.2% | 64.1% | 41.1% | 13.8% | 70% | 63.8% | 25.5% | 75.6% | 62.8% | 14.2% | 65.1% | 21.5% | 84.6% | 55.1% | 32.6% | 35% | 15.9% | 14%
